This note sets out measurements from PMC7862700, “An all-to-all approach to the identification of sequence-specific readers for epigenetic DNA modifications on cytosine”.

Common to all, as to experiment: DAPPL (digital affinity profiling via proximity ligation, sequencing); 10 mM Tris-HCl pH 7.5, 50 mM NaCl, 1 mM DTT, 4% glycerol, room temperature, 30 min; GST-TFs on glutathione beads, 16-mer random dsDNA library, 0.1% formaldehyde crosslink after washing; high values mean tight binding
The target of one assay is T1, FEV (Homo sapiens, UniProt Q99581 1-238).
T1 sequence: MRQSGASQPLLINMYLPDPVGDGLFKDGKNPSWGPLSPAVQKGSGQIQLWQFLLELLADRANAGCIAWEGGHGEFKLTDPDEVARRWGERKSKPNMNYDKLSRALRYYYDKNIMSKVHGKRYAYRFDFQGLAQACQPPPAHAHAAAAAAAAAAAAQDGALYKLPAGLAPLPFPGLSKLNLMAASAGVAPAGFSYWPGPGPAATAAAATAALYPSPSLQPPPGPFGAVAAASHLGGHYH
To be noted: protein: recombinant; tags: N-terminal GST; dsDNA, one strand shown. In outline: (§1)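 Human transcription factors were made in yeast as GST fusions, captured on glutathione beads and barcoded with DNA. With a tag-only sample included, the pool was incubated with 200 nmole of a random double-stranded 16-mer DNA library in Tris/NaCl/DTT/glycerol buffer at room temperature for 30 min, then crosslinked with 0.1% formaldehyde after washing, ligated by proximity, amplified and sequenced. For binding signal, each hexamer's read frequency for a factor is divided by its frequency for the tag-only sample.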

For the next assay, the target named is ETV5 (Homo sapiens, UniProt P41161 1-510). To be noted: protein: recombinant; tags: N-terminal GST; dsDNA, one strand shown. A digest of the protocol:
as §1

A further assay addresses HSF1 (Homo sapiens, UniProt Q00613 1-529). To be noted: protein: recombinant; tags: N-terminal GST; chain copies: 3; dsDNA, one strand shown. A digest of the protocol: as §1
In the next assay the target is T2, SPIC (Homo sapiens, UniProt Q8N5J4 1-248).
T2 sequence: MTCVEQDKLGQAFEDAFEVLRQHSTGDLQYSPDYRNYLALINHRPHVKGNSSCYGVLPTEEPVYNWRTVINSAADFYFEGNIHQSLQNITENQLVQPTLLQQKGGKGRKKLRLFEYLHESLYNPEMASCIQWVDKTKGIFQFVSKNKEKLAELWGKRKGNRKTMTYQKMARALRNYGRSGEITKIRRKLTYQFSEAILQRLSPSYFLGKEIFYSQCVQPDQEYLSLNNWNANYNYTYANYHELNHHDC
To be noted: protein: recombinant; tags: N-terminal GST; dsDNA, one strand shown. In outline: as §1

Another assay has as its target ELF4 (Homo sapiens, UniProt Q99607 1-663). To be noted: protein: recombinant; tags: N-terminal GST; dsDNA, one strand shown. A digest of the protocol: as §1
For another assay, the target named is T3, ELK4 (Homo sapiens, UniProt P28324-2 1-405).
T3 sequence: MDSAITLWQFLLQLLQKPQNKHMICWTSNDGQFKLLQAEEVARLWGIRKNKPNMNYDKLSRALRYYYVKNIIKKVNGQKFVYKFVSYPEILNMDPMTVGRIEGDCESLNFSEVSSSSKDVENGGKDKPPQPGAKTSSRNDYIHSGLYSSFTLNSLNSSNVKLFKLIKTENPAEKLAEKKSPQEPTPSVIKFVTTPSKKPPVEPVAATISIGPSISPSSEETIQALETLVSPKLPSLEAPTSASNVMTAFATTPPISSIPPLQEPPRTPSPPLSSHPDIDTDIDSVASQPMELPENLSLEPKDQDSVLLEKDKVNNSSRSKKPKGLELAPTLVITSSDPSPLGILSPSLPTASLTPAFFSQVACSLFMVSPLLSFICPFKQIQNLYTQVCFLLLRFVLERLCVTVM
To be noted: protein: recombinant; tags: N-terminal GST; dsDNA, one strand shown. In outline: as §1

For the next assay, the target named is T4, ETV2 (Homo sapiens, UniProt O00321 1-342).
T4 sequence: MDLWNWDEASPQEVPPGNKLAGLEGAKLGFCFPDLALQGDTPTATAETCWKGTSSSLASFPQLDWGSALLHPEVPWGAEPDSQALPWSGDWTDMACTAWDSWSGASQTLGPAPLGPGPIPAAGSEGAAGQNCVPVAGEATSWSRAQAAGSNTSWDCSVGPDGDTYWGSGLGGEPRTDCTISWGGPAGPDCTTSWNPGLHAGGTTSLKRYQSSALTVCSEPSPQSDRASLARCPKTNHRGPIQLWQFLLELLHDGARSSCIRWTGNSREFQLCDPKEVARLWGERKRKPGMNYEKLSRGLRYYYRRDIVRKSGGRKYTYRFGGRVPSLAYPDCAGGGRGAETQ
To be noted: protein: recombinant; tags: N-terminal GST; dsDNA, one strand shown. A digest of the protocol:
as §1

The next assay addresses T5, ELF3 (Homo sapiens, UniProt P78545 1-371).
T5 sequence: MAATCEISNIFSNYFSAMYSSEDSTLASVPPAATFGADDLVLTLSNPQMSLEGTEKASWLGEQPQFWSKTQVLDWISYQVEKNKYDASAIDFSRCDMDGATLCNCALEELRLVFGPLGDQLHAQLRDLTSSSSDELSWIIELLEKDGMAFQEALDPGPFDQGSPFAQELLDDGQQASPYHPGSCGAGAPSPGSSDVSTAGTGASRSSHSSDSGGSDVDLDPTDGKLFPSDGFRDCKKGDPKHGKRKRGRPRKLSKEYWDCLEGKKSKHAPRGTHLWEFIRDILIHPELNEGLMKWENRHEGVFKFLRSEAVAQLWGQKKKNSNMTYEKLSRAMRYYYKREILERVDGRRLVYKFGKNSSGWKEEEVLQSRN
To be noted: protein: recombinant; tags: N-terminal GST; dsDNA, one strand shown. A digest of the protocol: as §1

In a further assay the target is CRX (Homo sapiens, UniProt O43186 1-299). To be noted: protein: recombinant; tags: N-terminal GST; dsDNA, one strand shown. In outline:
as §1

In a further assay the target is ETV1 (Homo sapiens, UniProt P50549 1-477). To be noted: protein: recombinant; tags: N-terminal GST; dsDNA, one strand shown. In outline:
as §1

The target in another assay is T6, ERF (Homo sapiens, UniProt P50548 1-548).
T6 sequence: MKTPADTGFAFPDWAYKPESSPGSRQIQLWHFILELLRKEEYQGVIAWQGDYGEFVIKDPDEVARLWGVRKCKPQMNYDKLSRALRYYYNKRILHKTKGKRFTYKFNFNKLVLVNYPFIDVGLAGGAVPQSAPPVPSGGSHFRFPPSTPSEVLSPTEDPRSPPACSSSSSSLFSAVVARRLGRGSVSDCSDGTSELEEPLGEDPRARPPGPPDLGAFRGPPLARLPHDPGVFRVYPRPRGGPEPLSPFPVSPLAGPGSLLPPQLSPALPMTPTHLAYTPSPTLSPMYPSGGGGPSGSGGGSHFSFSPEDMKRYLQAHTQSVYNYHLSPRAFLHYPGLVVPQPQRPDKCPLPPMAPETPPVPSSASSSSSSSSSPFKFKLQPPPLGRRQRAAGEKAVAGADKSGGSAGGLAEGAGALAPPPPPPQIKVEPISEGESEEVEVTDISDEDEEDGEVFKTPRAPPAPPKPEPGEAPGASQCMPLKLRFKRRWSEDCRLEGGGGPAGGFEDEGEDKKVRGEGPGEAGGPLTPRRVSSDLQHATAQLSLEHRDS
To be noted: protein: recombinant; tags: N-terminal GST; dsDNA, one strand shown. In outline:
as §1

For another assay, the target named is T7, ETV3L (Homo sapiens, UniProt Q6ZN32 1-361).
T7 sequence: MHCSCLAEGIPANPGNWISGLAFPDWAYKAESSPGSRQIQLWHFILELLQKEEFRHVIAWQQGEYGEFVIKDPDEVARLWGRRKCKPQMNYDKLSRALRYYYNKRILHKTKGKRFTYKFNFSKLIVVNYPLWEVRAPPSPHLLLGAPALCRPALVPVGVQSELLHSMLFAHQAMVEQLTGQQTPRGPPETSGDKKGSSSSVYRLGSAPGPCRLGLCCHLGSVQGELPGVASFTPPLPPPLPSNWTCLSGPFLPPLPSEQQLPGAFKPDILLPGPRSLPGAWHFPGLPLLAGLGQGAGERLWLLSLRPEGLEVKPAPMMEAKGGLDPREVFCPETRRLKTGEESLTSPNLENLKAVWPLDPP
To be noted: protein: recombinant; tags: N-terminal GST; dsDNA, one strand shown. In outline:
as §1

In a further assay the target is T8, ETS2 (Homo sapiens, UniProt P15036 1-469).
T8 sequence: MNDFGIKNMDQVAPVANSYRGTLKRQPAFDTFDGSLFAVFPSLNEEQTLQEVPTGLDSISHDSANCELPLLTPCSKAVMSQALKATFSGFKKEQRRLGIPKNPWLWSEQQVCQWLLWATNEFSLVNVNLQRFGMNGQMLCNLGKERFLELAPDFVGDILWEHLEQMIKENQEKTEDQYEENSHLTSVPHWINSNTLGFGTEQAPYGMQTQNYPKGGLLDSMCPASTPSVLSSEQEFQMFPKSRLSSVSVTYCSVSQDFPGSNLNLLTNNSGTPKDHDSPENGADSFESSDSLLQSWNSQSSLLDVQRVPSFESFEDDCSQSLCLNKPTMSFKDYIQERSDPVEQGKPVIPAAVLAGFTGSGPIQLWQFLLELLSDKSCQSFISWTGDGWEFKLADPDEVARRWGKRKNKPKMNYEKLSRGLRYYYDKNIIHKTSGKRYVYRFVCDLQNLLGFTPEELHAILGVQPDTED
To be noted: protein: recombinant; tags: N-terminal GST; dsDNA, one strand shown. A digest of the protocol:
as §1

The target in the next assay is T9, SPDEF (Homo sapiens, UniProt O95238 1-335).
T9 sequence: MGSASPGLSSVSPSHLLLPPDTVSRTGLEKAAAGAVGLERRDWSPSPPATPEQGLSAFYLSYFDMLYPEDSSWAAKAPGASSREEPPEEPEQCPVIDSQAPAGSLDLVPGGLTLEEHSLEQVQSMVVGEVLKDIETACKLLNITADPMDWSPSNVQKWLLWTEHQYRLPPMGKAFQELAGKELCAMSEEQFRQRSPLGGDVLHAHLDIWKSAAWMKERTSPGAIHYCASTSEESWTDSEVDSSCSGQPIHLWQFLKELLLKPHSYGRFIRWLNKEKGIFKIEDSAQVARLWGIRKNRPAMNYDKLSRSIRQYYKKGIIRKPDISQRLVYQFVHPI
To be noted: protein: recombinant; tags: N-terminal GST; dsDNA, one strand shown. In outline: as §1

In a further assay the target is T10, ETV7 (Homo sapiens, UniProt Q9Y603 1-341).
T10 sequence: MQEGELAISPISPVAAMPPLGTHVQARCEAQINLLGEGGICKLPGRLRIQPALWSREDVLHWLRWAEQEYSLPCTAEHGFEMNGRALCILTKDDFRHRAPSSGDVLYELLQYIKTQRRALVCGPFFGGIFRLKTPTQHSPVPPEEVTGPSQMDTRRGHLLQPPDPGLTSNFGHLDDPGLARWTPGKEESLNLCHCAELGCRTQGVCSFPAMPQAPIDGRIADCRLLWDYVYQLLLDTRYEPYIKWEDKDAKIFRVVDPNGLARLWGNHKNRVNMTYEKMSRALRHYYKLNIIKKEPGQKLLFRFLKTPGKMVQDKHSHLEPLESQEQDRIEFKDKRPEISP
To be noted: protein: recombinant; tags: N-terminal GST; dsDNA, one strand shown. A digest of the protocol: as §1

The target of a further assay is T11, ELF5 (Homo sapiens, UniProt Q9UKW6-2 1-255).
T11 sequence: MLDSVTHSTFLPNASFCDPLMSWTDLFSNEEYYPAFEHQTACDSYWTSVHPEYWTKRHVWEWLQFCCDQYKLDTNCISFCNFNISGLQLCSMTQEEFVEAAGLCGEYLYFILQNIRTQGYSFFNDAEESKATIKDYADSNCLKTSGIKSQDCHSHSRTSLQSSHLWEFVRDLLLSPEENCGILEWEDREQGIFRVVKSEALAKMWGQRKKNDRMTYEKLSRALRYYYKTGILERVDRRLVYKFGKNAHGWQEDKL
To be noted: protein: recombinant; tags: N-terminal GST; dsDNA, one strand shown. A digest of the protocol:
as §1

The target of the next assay is T12, ETV3 (Homo sapiens, UniProt P41162-2 1-143).
T12 sequence: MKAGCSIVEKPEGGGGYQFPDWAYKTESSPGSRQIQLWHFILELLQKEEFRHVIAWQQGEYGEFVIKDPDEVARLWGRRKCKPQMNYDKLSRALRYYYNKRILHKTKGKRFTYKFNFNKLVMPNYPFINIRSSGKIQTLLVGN
To be noted: protein: recombinant; tags: N-terminal GST; dsDNA, one strand shown. In outline: as §1

In another assay the target is ETV6 (Homo sapiens, UniProt P41212 1-452). To be noted: protein: recombinant; tags: N-terminal GST; dsDNA, one strand shown. In outline: as §1
ETV6, sequence (P41212 whole entry): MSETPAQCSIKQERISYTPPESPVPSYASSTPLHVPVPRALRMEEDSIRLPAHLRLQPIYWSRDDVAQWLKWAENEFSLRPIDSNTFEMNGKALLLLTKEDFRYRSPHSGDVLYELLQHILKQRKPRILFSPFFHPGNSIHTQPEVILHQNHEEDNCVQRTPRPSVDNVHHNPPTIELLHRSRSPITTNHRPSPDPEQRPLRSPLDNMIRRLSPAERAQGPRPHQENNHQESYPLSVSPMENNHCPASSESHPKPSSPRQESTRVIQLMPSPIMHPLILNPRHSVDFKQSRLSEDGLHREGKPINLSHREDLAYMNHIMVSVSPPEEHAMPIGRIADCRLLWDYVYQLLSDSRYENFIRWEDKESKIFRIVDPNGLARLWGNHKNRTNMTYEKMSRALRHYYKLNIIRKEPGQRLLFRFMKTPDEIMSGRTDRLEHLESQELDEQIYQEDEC

ETV5, sequence (P41161 whole entry): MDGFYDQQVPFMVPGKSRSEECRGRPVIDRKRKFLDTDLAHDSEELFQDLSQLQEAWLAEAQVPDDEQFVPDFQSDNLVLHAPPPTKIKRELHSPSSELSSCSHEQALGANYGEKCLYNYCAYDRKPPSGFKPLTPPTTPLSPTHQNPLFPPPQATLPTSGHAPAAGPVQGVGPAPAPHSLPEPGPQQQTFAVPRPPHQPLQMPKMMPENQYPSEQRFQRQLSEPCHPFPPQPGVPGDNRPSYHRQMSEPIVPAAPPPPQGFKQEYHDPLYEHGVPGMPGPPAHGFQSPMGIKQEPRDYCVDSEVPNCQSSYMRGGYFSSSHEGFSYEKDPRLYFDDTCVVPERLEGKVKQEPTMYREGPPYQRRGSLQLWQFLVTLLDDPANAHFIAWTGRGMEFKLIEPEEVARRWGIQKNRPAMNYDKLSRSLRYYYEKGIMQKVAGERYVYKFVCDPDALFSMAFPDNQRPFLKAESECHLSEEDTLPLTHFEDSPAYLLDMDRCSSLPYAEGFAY
ELF4, sequence (Q99607 whole entry): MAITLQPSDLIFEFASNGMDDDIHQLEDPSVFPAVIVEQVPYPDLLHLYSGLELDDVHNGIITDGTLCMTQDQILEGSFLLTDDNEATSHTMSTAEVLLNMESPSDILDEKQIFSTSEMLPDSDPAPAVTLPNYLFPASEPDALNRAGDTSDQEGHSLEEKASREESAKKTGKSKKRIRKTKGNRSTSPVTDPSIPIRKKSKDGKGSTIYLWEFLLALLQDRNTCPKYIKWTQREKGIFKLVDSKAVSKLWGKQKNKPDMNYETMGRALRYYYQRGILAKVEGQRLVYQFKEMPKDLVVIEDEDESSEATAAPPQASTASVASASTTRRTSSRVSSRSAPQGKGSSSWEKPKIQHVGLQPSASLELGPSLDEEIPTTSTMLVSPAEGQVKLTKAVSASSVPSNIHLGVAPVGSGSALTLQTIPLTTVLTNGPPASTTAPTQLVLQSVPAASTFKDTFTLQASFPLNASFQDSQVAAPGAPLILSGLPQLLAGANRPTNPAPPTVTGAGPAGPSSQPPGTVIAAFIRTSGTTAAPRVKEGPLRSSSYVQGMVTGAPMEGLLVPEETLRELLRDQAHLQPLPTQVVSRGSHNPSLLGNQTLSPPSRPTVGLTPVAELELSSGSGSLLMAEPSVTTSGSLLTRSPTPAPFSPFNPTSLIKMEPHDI
HSF1, sequence (Q00613 whole entry): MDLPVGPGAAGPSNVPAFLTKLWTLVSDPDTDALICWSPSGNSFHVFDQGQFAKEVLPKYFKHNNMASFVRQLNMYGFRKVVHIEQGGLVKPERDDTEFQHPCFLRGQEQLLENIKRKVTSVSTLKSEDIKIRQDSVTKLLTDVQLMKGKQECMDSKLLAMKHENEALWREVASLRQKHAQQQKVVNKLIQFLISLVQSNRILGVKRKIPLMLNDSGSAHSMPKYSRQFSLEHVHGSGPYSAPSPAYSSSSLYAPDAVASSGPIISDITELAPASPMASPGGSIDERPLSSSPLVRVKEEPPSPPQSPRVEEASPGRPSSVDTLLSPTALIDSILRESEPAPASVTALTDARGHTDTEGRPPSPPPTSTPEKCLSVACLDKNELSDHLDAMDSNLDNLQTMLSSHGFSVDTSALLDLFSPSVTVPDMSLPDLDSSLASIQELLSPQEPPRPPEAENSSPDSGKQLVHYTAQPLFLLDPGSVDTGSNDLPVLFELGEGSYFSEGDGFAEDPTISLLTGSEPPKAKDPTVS
CRX, sequence (O43186 whole entry): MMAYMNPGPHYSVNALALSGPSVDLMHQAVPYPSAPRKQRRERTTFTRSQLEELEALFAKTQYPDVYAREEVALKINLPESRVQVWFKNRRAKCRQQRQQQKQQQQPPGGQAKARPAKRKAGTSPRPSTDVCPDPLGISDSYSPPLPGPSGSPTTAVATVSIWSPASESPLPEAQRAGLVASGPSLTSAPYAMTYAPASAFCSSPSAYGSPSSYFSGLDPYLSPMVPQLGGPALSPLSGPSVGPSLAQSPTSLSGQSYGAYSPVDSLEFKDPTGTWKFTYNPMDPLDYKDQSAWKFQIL
ETV1, sequence (P50549 whole entry): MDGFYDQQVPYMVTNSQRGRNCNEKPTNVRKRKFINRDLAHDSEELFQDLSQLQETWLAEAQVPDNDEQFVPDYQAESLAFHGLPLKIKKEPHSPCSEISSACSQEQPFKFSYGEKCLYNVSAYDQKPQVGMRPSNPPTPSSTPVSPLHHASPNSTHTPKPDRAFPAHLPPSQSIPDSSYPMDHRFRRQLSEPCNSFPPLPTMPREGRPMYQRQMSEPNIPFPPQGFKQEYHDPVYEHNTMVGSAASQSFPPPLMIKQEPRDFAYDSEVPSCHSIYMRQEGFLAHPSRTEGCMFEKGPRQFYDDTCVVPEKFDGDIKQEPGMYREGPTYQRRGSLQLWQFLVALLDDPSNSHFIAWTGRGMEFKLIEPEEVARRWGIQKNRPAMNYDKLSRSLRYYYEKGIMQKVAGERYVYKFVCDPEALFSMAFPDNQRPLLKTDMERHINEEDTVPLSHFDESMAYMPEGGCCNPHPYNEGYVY

As to CTGGTT, the binding signal with FEV was 1.19 fold enrichment (6-mer frequency, TF over GST control); with ETV5, 1.36 fold enrichment (6-mer frequency, TF over GST control); in the assay with HSF1, 1.24 fold enrichment (6-mer frequency, TF over GST control); with SPIC, 1.43 fold enrichment (6-mer frequency, TF over GST control); with ELF4 it was 1.33 fold enrichment (6-mer frequency, TF over GST control); with ELK4, 1.46 fold enrichment (6-mer frequency, TF over GST control). Besides, the binding signal was 1.2 fold enrichment (6-mer frequency, TF over GST control) in the assay with ETV2; 1.22 fold enrichment (6-mer frequency, TF over GST control) in the assay with ELF3; 1.22 fold enrichment (6-mer frequency, TF over GST control) with CRX; 1.3 fold enrichment (6-mer frequency, TF over GST control) in the assay with ETV1; 1.2 fold enrichment (6-mer frequency, TF over GST control) in the assay with ERF; 1.35 fold enrichment (6-mer frequency, TF over GST control) in the assay with ETV3L. Besides, the binding signal with ETS2 was 1.29 fold enrichment (6-mer frequency, TF over GST control); with SPDEF it was 1.39 fold enrichment (6-mer frequency, TF over GST control); with ETV7, 1.28 fold enrichment (6-mer frequency, TF over GST control); with ELF5, 1.38 fold enrichment (6-mer frequency, TF over GST control); with ETV3 it was 1.45 fold enrichment (6-mer frequency, TF over GST control); with ETV6, 1.32 fold enrichment (6-mer frequency, TF over GST control).
